MARV entry inh: qHTS for inhibitors of binding or entry into cells for Marburg Virus; Marburg virus pseudotyped entry inhibition, cell reporter; Potency, µM (highest dose often 37.8 µM), for the others: top-dose activity change, negative = inhibition, actives largely listed as inhibitors; hit rate 1.8% among 300,000; AID 540276, 2011; calls by dose curve; tested in HEK293 cells; further: potency means the concentration at half of the fitted maximal effect; on the % scale 0 is the no-effect control and ±100 the full control effect
Cycloheximide cs: Cycloheximide Counterscreen for Small Molecule Inhibitors of Shiga Toxin; cell reporter, cycloheximide protein synthesis inhibition counterscreen; max response, %; hit rate 12% among 300,000; in the data active means max response mostly above about 13%, no sharp cut-off; inactive means mostly below about 14%; further: read at 38.3 µM for the half of the compounds with a filed dose; 0% is about no effect
Shiga toxin inh: A qHTS for Small Molecule Inhibitors of Shiga Toxin | inhibition, % at 38.7 µM | Vero cells, Shiga toxin protein synthesis inhibition reporter | hit rate 9.2% among 290,000; in the data active means inhibition mostly above about 28%, no sharp cut-off; inactive means mostly below about 43%; further: 0% is about no effect
Lassa entry inh: qHTS for Inhibitors of binding or entry into cells for Lassa Virus; Lassa virus pseudotype entry inhibition, cell reporter; Potency, µM (titrated, usually from 37.9 µM), for inactives: at the highest dose activity change, negative = inhibition, hits mostly inhibitors; hit rate 1.2% among 300,000; AID 540256, 2011; calls by dose curve; tested in HEK293 cells; further: potency means the concentration at half of the fitted maximal effect; on the % scale 0 is the no-effect control and ±100 the full control effect; nearly all actives have a fitted effect of over 50% in size
* = called active by the depositor; [ ] = dose if it differs, or a comment. A selection: hits, their analogues and other compounds. The true share with any hit is near 12%.

Results for COC(=O)CN1C(=O)[C@@H]2[C@H](C1=O)[C@@H]1CC(C(=O)OC)=C[C@@H](C(=O)OC)C3C1=C(C(=O)[C@]3(C)NC(=O)c1ccccc1)[C@@H]2C (stereo partly drawn) ?
Cycloheximide cs: -7; Shiga toxin inh: -11

Results for COc1ccc2cc3c(nc2c1)OCC3 ?
Cycloheximide cs: 20*; Shiga toxin inh: 102*

Results for Cc1cccc(C(=O)Nc2ccc(N3CCN(S(C)(=O)=O)CC3)cc2)c1 ?
MARV entry inh: inconclusive; Cycloheximide cs: 22*; Shiga toxin inh: 73*; Lassa entry inh: 32%[46.1 µM]

What do the screens show for `Cc1ccc(C(=O)CC(=O)c2cccc(F)c2)c(O)c1`?
MARV entry inh: inconclusive; Cycloheximide cs: 36*; Shiga toxin inh: 77*; Lassa entry inh: inconclusive

Results for CCCCN(CC)CCCNC(=O)c1cn(-c2ccc(OC)cc2)c(=O)c2ccccc12 ?
Cycloheximide cs: -3; Shiga toxin inh: -2

What do the screens show for `COc1ccccc1C(=O)NC(CCSC)C(=O)NCC(c1cccs1)N1CCOCC1` (stereo not drawn)?
MARV entry inh: -4%; Lassa entry inh: -1%

Results for Cc1cccc(-n2ncc3c(NCCCn4ccnc4)ncnc32)c1 ?
MARV entry inh: inconclusive; Cycloheximide cs: 62*; Shiga toxin inh: 74*; Lassa entry inh: inconclusive

How did O=C(CSc1ccccc1)N1CCN(C(=O)c2ccco2)CC1 do in these assays?
Cycloheximide cs: 8; Shiga toxin inh: -4

Results for O=C(/C=C/c1ccco1)N1CCCC(c2ccccc2)C1 (stereo not drawn) ?
Cycloheximide cs: 23*; Shiga toxin inh: 47*

Results for CC(=O)N1CCN(c2ccc(NC(=O)c3ccccc3Cl)cc2)CC1 ?
MARV entry inh: 24%[46.1 µM]; Cycloheximide cs: -1; Shiga toxin inh: 3; Lassa entry inh: 19%[46.1 µM]

How did O=c1c(-c2ccc(O)cc2)coc2cc(O)cc(O)c12 do in these assays?
MARV entry inh: inconclusive; Cycloheximide cs: 31*; Shiga toxin inh: 112*; Lassa entry inh: inconclusive

How did O=C1S/C(=C\c2ccc(N3CCOCC3)o2)C(=O)N1Cc1c(F)cccc1Cl do in these assays?
MARV entry inh: -15%; Cycloheximide cs: -2; Shiga toxin inh: -9; Lassa entry inh: -14%

What do the screens show for `COc1cc(OC)cc(C(=O)Nc2ccc(S(=O)(=O)Nc3onc(C)c3C)cc2)c1`?
MARV entry inh: 10%[46.1 µM]; Lassa entry inh: -6%[46.1 µM]

How did Cc1c(Cl)c(C(=O)NNC(=S)Nc2ccccc2)nn1C do in these assays?
MARV entry inh: inconclusive; Cycloheximide cs: 31*; Shiga toxin inh: 64*; Lassa entry inh: 0%

What do the screens show for `CCC1(c2ccccc2)NC(=S)N(c2ccc(C)cc2)N1` (stereo not drawn)?
MARV entry inh: inconclusive; Cycloheximide cs: 27*; Shiga toxin inh: 54; Lassa entry inh: 7%[46.1 µM]

Results for CC[n+]1c(/C=C/c2cc([N+](=O)[O-])ccc2O)ccc2ccccc21 ?
MARV entry inh: 9%[46.1 µM]; Cycloheximide cs: 1; Shiga toxin inh: 7; Lassa entry inh: inconclusive

How did CC(OC(=O)CCc1nc2ccccc2c(=O)[nH]1)C(=O)NC1CCCC1 (stereo not drawn) do in these assays?
MARV entry inh: -12%; Cycloheximide cs: -1; Shiga toxin inh: -3; Lassa entry inh: 17%

How did Cc1cccn2c(=O)nc(SCC(=O)NC3CCCCC3)nc12 do in these assays?
MARV entry inh: -13%[46.1 µM]; Lassa entry inh: -10%

How did Fc1ccc(F)c(C2=NNC(=Nc3ccccc3F)SC2)c1 do in these assays?
MARV entry inh: inconclusive; Cycloheximide cs: 130*; Shiga toxin inh: 150*; Lassa entry inh: inconclusive

What do the screens show for `CCCCC(=O)Nc1ccc(Cl)cn1`?
MARV entry inh: 6%; Cycloheximide cs: 14; Shiga toxin inh: 35; Lassa entry inh: 13%

How did O=C(Nc1ccccc1C(=O)O)c1ccccc1 do in these assays?
MARV entry inh: -17%; Cycloheximide cs: 2; Shiga toxin inh: -7; Lassa entry inh: -4%

How did CC(=O)c1c(C)[nH]c(C(=O)Nc2nccs2)c1C do in these assays?
MARV entry inh: inconclusive; Cycloheximide cs: 40*; Shiga toxin inh: 93*; Lassa entry inh: inconclusive

Results for CN(C)c1ccc(-c2nc(-c3ccco3)no2)cc1[N+](=O)[O-] ?
MARV entry inh: -19%[46.1 µM]; Lassa entry inh: -1%[46.1 µM]

What do the screens show for `Cc1ccc(CN2CCN(/N=C\C=C\c3ccccc3)CC2)cc1`?
MARV entry inh: inconclusive; Cycloheximide cs: -2; Shiga toxin inh: 16; Lassa entry inh: -4%

Results for O=C(CCCc1ccccc1)c1ccccc1 ?
MARV entry inh: inconclusive; Cycloheximide cs: 46*; Shiga toxin inh: 97*

How did CCSc1nsc(NC(=O)Nc2ccc(F)cc2F)n1 do in these assays?
Cycloheximide cs: 59*; Shiga toxin inh: 87*

How did CC(C)(C)C(=O)NNC(=O)c1cc(C(C)(C)C)nn1Cc1ccccc1 do in these assays?
MARV entry inh: 10µM*; Cycloheximide cs: -3; Shiga toxin inh: -5; Lassa entry inh: inconclusive

What do the screens show for `CCOc1ccc(NC(=O)c2ccc3c(c2)N(Cc2ccc(F)cc2)C(=O)CS3=O)cc1` (stereo not drawn)?
MARV entry inh: -1%; Cycloheximide cs: 12; Shiga toxin inh: 31

How did CCc1noc(C)c1C(=O)N1CCN(c2cccc(C)c2C)CC1 do in these assays?
MARV entry inh: -18%; Lassa entry inh: inconclusive

What do the screens show for `CSc1ccccc1NC(=O)COC(=O)CCc1ccccc1`?
MARV entry inh: 6%[46.1 µM]; Cycloheximide cs: 4; Shiga toxin inh: -4; Lassa entry inh: 5%

How did COc1cc(/C=C/C(=O)NC(C)C2CC3CCC2C3)cc(OC)c1OC (stereo not drawn) do in these assays?
MARV entry inh: -2%[46.1 µM]; Cycloheximide cs: 19*; Shiga toxin inh: 101*; Lassa entry inh: -1%[46.1 µM]

Results for Cc1ccc([N+](=O)[O-])c(OCCCN2C(=O)NC(C)(C)C2=O)c1 ?
Cycloheximide cs: 19*; Shiga toxin inh: 57

How did Cc1cccc(/C(N)=N/OC(=O)c2cccs2)c1 do in these assays?
MARV entry inh: -18%; Cycloheximide cs: 71*; Shiga toxin inh: 106*; Lassa entry inh: -3%

Results for C/C(=N\NC(=S)NCc1ccccc1)c1ccco1 ?
MARV entry inh: 5%[46.1 µM]; Cycloheximide cs: 19*; Shiga toxin inh: 37*; Lassa entry inh: -11%[46.1 µM]

What do the screens show for `CC1CCc2c(sc(/N=C/c3ccco3)c2C(N)=O)C1` (stereo not drawn)?
MARV entry inh: 2%[46.1 µM]; Cycloheximide cs: 38*; Shiga toxin inh: 74*; Lassa entry inh: 8%

Screening results (PubChem BioAssay)
